Sampled rows, rich in hits. Any-hit rate of the full collection: about 19%.
IL1B secr inh – qHTS for Inhibitors of Inflammasome Signaling: IL-1-beta AlphaLISA Primary Screen; THP-1 LPS/ATP IL-1B secretion, AlphaLISA, 16 h; stronger effect = lower value; activity change, % at 57.5 µM; 360,000 tested, 4.7% active; AID 743279, 2014; in the data active = activity change below about -50%; inconclusive = mostly about -30% to -49%; also: % is scaled to controls: 0 for no effect and ±100 for the full control effect
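THP-1 cells pretreated 1 hr with compounds (up to 57.5 uM final), then stimulated with LPS (250 ng/mL final) plus ATP (1.25 mM final); secreted IL-1B measured by AlphaLISA after 16 hr, decreased signal indicating inhibition.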
DT40 TDP1 no CPT – qHTS for Inhibitors of human tyrosyl-DNA phosphodiesterase 1 (TDP1): qHTS in cells in absence of CPT; Potency, µM (titrated, usually from 46.2 µM), for the others: at the top dose activity change, negative = growth inhibition, hits mostly inhibitors; DT40 Tdp1-/- hTDP1 cells, no CPT, ATP luminescence, 48 h; 420,000 tested, 15% active; also: potency is read from the fitted curve at half-maximal effect; % is scaled to controls: 0 for no effect and ±100 for the full control effect; nearly all actives have a fitted effect of over 55% in size
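DT40 Tdp1-/-;hTDP1 cells, no CPT (DMSO vehicle only), 400 cells/well; compounds pin-transferred; ≥48 hr, 37 °C; CellTiter-Glo 30 min RT dark, luminescence read.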
MCF10A rerep – A quantitative high throughput screen for small molecules that induce DNA re-replication in MCF 10a normal breast cells. MCF 10A DNA re-replication, Hoechst nuclear intensity, 48 h. Potency, µM (top dose mostly 46.1 µM), for inactives: at the highest dose activity, positive = re-replication, usual class: activators. 350,000 tested, 2.9% active; also: potency is read from the fitted curve at half-maximal effect; % of control where 0% means no effect; nearly all actives have a fitted effect of over 50% in size
DT40 TDP1 CPT – qHTS for Inhibitors of human tyrosyl-DNA phosphodiesterase 1 (TDP1): qHTS in cells in presence of CPT. 420,000 tested, 12% active. AID 686979, 2013. chicken DT40 Tdp1-/-;hTDP1 cells + 20 nM CPT, ATP luminescence, 48 h. Potency, µM (top dose mostly 46.2 µM), without a hit: top-dose activity change, negative = growth inhibition, hits mostly inhibitors; also: potency is read from the fitted curve at half-maximal effect; % is scaled to controls: 0 for no effect and ±100 for the full control effect; nearly all actives have a fitted effect of over 55% in size
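Cell growth measured by CellTiter-Glo luminescence after a minimum 48 h, 37 C compound exposure with 20 nM CPT in Tdp1-knockout DT40 cells stably expressing hTDP1, seeded 400/well; qHTS titration format.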
SW480 rereplic – A quantitative high throughput screen for small molecules that induce DNA re-replication in SW480 colon adenocarcinoma cells | 340,000 tested, 1.8% active | SW480 DNA re-replication, Hoechst DNA content imaging, 48 h | Potency, µM (titrated, usually from 46.1 µM), without a hit: at the highest dose re-replication activation, actives largely listed as activators; also: potency is read from the fitted curve at half-maximal effect; % of control where 0% means no effect; nearly all actives have a fitted effect of over 55% in size
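Treated cells incubate 48 hr (37 C, 5% CO2), are stained 40 min with Hoechst, and nuclear fluorescence is enumerated; a rise in nuclei with high DNA signal marks re-replication.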
Chronic BCR inh – qHTS Assay to Find Inhibitors of Chronic Active B-Cell Receptor Signaling. ABC-DLBCL IkBa-CBG/CBR reporter, luminescence ratio, 4 h. Potency, µM (titrated, usually from 46.1 µM), for inactives: top-dose activity change, negative = inhibition, actives largely listed as inhibitors. 340,000 tested, 0.05% active. AID 493014, 2011; active = well fitted inhibition curve with a large enough effect in the signal ratio, with a control signal flat, not every such curve was filed as active; inconclusive = small, poorly fitted or top-dose-only effect, or effect the other way, or a change in a side signal; the % refers to the signal ratio;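 also: potency is read from the fitted curve at half-maximal effect; plate controls were basal doxycycline-induced cells for no effect and cells given 10 µM MG132 for full effect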
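Cell line TMD8 (human ABC DLBCL), stably expressing tet-inducible CBG68-IkBa fusion and CBR; IMDM/0.5% FBS; cpd up to 46 uM; dox induction, 4 h, 37C/5% CO2; dual luminescence; green/red ratio; MG132 control.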
Active calls of the source: *; ? = inconclusive; . = not tested or not shown; [ ] = dose if it differs, or a comment. Unless noted, calls follow the shape of the dose curve; as a rule, active = well fitted curve in the direction sought with a large enough effect; inconclusive = small, poorly fitted or top-dose-only effect, or another doubt; inactive = no such curve, though single readings can be large; an effect the other way counts as inactive or inconclusive.

SMILES | IL1B secr inh | DT40 TDP1 no CPT | MCF10A rerep | DT40 TDP1 CPT | SW480 rereplic | Chronic BCR inh
Cc1ccc(S(=O)(=O)N2C[C@@H]3[C@H]4CC[C@H](C4)[C@@H]3[C@@H](C)[C@@H]2c2ccn([Si](C(C)C)(C(C)C)C(C)C)c2)cc1 | 25.0 | 23.1µM* | -2.4% | ? | -8.2% | -0.1%
COc1ccc(N2CCN(c3ncnc4scc(-c5ccc(C)cc5)c34)CC2)cc1 | 40.4 | ? | 23.1µM* | ? | ? | 0.6%
CCCCC[C@@H](C)N1C[C@@H](COCc2ccccc2)Oc2cc(N3CC[C@@H](O)C3)ccc2S1(=O)=O | -6.0 | 16.4µM* | . | ? | . | .
COc1cc(/C=C2/SC(=O)N(Cc3ccccc3Cl)C2=O)ccc1OCc1ccncc1 | -14.1 | ? | ? | 18.4µM* | -1.3% | -5.2%
COc1ccc(CCNC(=O)Cc2c(C)c3cc4c(C)coc4c(C)c3oc2=O)cc1 | . | ? | . | -11.1% | . | .
CCOC(=O)C1CN(S(=O)(=O)c2ccc(C)cc2)CCN1S(=O)(=O)c1ccc(C)cc1 (configuration not stated) | -11.2 | ? | 12.5% | ? | 0.3% | ?
CC(=O)Nc1ccc(S(=O)(=O)Nc2ccc3c(c2)OCCO3)cc1 | 10.6 | 7.31µM* | 2.2% | ? | -22.7% | -11.6%
CC(C)C(NC(=O)C1CC(=O)N(Cc2ccccc2)C1)c1nc2ccccc2[nH]1 (configuration not stated) | 9.2 | -7.1% | -4.8% | -18.0% | -0.7% | 1.4%
CCOc1ccccc1NC(=O)CSc1nnc(CNC(=O)c2cc(OC)c(OC)c(OC)c2)o1 | 26.0 | 12.2% | -1.2% | 10.8% | -2.1% | 8.2%
O=S(=O)(c1ccc(F)cc1)N1CCN(Cc2cc3c(cc2Br)OCCO3)CC1 | -2.0 | ? | 5.0% | ? | -35.3% | 7.3%
COC(=O)[C@@]1(C(C)C)N=C(c2cc(OC)c(OC)c(OC)c2)[C@]2(O1)C(=O)N(C)c1ccccc12 | -15.6 | ? | . | -22.6% | . | .
O=C(CCC1CCCC1)NCCS(=O)(=O)N1CCN(c2ccccc2F)CC1 | 14.6 | 14.6µM* | 24.3% | ? | -41.8% | ?
COC(=O)c1nc2n(n1)C(c1cccc(Cl)c1)C(C(=O)Nc1ccccc1OC)=C(C)N2 (configuration not stated) | . | 4.8% | . | 13.4% | . | .
Cc1ccc(NC(=O)CN2C(=O)S/C(=C\c3cc(C)n(C)c3C)C2=O)cc1 | -3.8 | -7.9% | -14.2% | -19.7% | -1.6% | 1.3%
CCn1c(SCC(=O)NC2CC2)nnc1-c1ccc(C)cc1 | -12.6 | 5.2% | -1.9% | 0.7% | -7.5% | -2.9%
CCc1ccc(C)[n+](CC(=O)c2cccs2)c1 | -57.6* | ? | ? | ? | -3.8% | -0.7%
COC(=O)c1ccc2nc(-c3ccc(Cl)cc3)c(Cc3cccc(Cl)c3)n2c1 | 29.4 | 18.4µM* | . | ? | . | .
C[C@H](CO)N1C[C@H](C)[C@@H](CN(C)Cc2ccc(C(=O)Nc3ccccc3N)cc2)Oc2c(NC(=O)C3CCCCC3)cccc2C1=O | -22.2 | 14.6µM* | 24.1% | 14.6µM* | 2.9% | -1.0%
O=C(Nc1ccc([N+](=O)[O-])cc1Cl)c1cccc([N+](=O)[O-])c1 | -25.5 | -29.5% | . | -17.3% | . | .
COc1ccc(SC[C@H](Cc2ccccc2)N2CC[C@@H](NC(=O)OCc3ccccc3)CCC2=O)cc1 | -15.7 | 16.4µM* | ? | ? | ? | ?
CSc1ccccc1C(=O)NC1CCCc2ccccc21 (configuration not stated) | -22.6 | ? | 1.3% | ? | ? | -0.8%
Cc1coc2cc3oc(=O)c(CCC(=O)N4CCCCC4)c(C)c3cc12 | . | 20.6µM* | . | 13µM* | . | .
CCN(CC)C(=O)N1c2ccccc2C=Cc2ccccc21 | -0.2 | 10.3µM* | ? | 9.2µM* | 6.9% | 5.7%
COc1cc(/C=N/NC(=S)Nc2cccc(S(=O)(=O)N(C)C)c2)ccc1O | -98.0* | 18.4µM* | 28.3% | ? | -4.2% | ?
COc1ccc(S(=O)(=O)N2CCCCC2)cc1NC(=O)C1CC(=O)N(Cc2ccccc2)C1 (configuration not stated) | -15.8 | -1.3% | 6.8% | -20.3% | -21.7% | 1.9%
SMILES | IL1B secr inh | DT40 TDP1 no CPT | MCF10A rerep | DT40 TDP1 CPT | SW480 rereplic | Chronic BCR inh
COCCOC(=O)c1c(C)oc2ccc(O)c(CN3CCC(C)CC3)c12 | -29.2 | -20.0% | 2.3% | -22.8% | -0.3% | -8.6%
CC(C)c1ccc(NC(=O)CCC(=O)NCc2ccco2)cc1 | 4.7 | ? | 12.3% | ? | -5.6% | -0.5%
CSc1nc2cc(S(=O)(=O)N3CCCCC3)ccc2s1 | -17.3 | 23.1µM* | 7.2% | ? | 10.1% | -10.8%
O=C(/C=C/c1ccco1)NC(=S)Nc1cccc(-c2nc3ccccc3s2)c1 | 33.7 | 5.8µM* | 5.8µM* | 4.61µM* | ? | .
CCCCOc1ccc(C(=O)OCC(=O)NC2CCCC2)cc1 | -4.0 | ? | -1.0% | -1.9% | -1.3% | -1.2%
Cc1nn(CC(=O)Nc2sc3c(c2C#N)CCC(C(C)(C)C)C3)c(C)c1[N+](=O)[O-] (configuration not stated) | -2.9 | 18.4µM* | 12.0% | 25.9µM* | -13.0% | 2.9%
O=C(COC(=O)Cn1[nH]c(=O)c2ccccc2c1=O)NNC(=O)c1ccccc1 | 0.8 | 16.9% | 2.0% | -9.7% | ? | 1.8%
CC1(C)CC(=O)C=C(c2ccccc2-c2ccc3cc[nH]c3c2)C1=O | 4.5 | ? | . | -13.8% | . | .
Oc1ccc(C[C@H]2CNC(=S)N2CC2CCCN2C[C@H](Cc2ccc(O)cc2)N2C[C@H](Cc3ccccc3)N(CC3CCCCC3)C2=S)cc1 (some centres not stated) | -72.0* | 16.4µM* | ? | 16.4µM* | 9.3% | .
CC(C)(C)C(CN1CCCC1)OC(=O)c1ccccc1 (configuration not stated) | 4.5 | -0.5% | -1.7% | 7.6% | 1.0% | 0.2%
CC1CN(C(=O)Nc2ccc(C(=O)NCCc3ccc(Cl)cc3)cc2)c2ccccc2S1 (configuration not stated) | . | ? | . | -19.8% | . | .
Cc1ccc(CS(=O)Cc2ccc(C(=O)N3CCN(c4ccccc4)CC3)o2)cc1 (configuration not stated) | -15.3 | ? | -13.4% | 20.6µM* | -10.5% | -2.8%
CC(C)N1CCN(c2ccncc2S(=O)(=O)N2CCN(C)CC2)CC1 | -23.4 | -2.7% | . | 6.4% | . | .
